Reference: PubChem BioAssay AID652057 (Broad Institute, 2013)
The campaign covered roughly 1,400 compounds. About 1,000 (71%) were called active. No rule for the calls is given here. The set was probably picked from earlier hits. The list is a sample of the results. Entries with a potency or affinity are not part of this list.

Experiment: inhibitors of HIV Env-driven cell fusion, dose response, cherry-pick (AID 652057)
Details: HeLa-JRFL Env/CEM21 cell fusion, luciferase; series mostly up to 35 µM; activity change, negative = inhibition: at the top concentration

Activity change, negative = inhibition, inactive:
O=C(Nc1ccc(F)cc1)Nc1ccc2c(c1)[C@H]1C[C@@H](CC(=O)N3CCCCC3)O[C@H](CO)[C@H]1O2 23.7%
CO[C@@H]1CN(C)C(=O)c2cc(NC(=O)Nc3ccc(Cl)cc3)ccc2OC[C@H](C)N(C)C[C@H]1C -23%
CCOc1ccccc1C(=O)NCC(=O)NNC(=O)CN(C)S(=O)(=O)c1ccc(Cl)cc1 -16.5%
COc1cccc(S(=O)(=O)N[C@H]2CC[C@H](CC(=O)NCc3ccncc3)O[C@@H]2CO)c1 2.5%
CCOC(=O)CN1CCCc2nc(C)c(C)cc21 8.7%
C[C@@H]1CN([C@@H](C)CO)S(=O)(=O)c2ccc(-c3ccccc3)cc2O[C@H]1CN(C)S(C)(=O)=O -12.1%
CO[C@H]1CN(C)C(=O)c2cc(NC(=O)c3ccc(F)cc3)ccc2OC[C@H](C)N(C(=O)CN(C)C)C[C@@H]1C 16.8%
CC(CCc1ccco1)NC(=O)CCc1nnc2ccc(NCc3ccccc3Cl)nn12 (stereo unspecified) 19.2%
C[C@@H]1CN([C@@H](C)CO)C(=O)Cc2cc(NC(=O)NC3CCCCC3)ccc2O[C@@H]1CN(C)S(=O)(=O)c1ccc(Cl)cc1 17.7% [at 16 µM]
CC1CCCC(C)N1CCCNC(=O)c1nn(C)c2c1CSc1ccccc1-2 (stereo unspecified) 49.2%
CCOc1ccc(NC2c3ccccc3C(=O)N2Cc2ccco2)cc1 (stereo unspecified) 4.3%
Cn1c(=O)oc2cc(S(=O)(=O)NCc3ccncc3)ccc21 -2.17%
O=C(C[C@@H]1C[C@H]2c3cc(NC(=O)C4CCOCC4)ccc3O[C@H]2[C@H](CO)O1)NCc1ccccc1F 23.4%
Cc1noc(C)c1NC(=O)N(C)C[C@H]1OCCCC[C@H](C)Oc2ccc(NC(=O)c3ccccc3)cc2C(=O)N([C@H](C)CO)C[C@@H]1C 24.3%
CC(C)NC(=O)Nc1ccc2c(c1)C(=O)N([C@@H](C)CO)C[C@H](C)[C@H](CN(C)C(=O)Nc1ccc(F)cc1)O2 -14.9%
COc1ccc(S(=O)(=O)n2ccc(-c3ccc(OCCN(C)c4ccccn4)cc3)n2)cc1 -11.7%
COc1ccccc1OCC(=O)c1[nH]c(C)c(C(C)=O)c1C -2.71%
O=C(c1ccccc1)N1CCC(c2nc(-c3ccc(S(=O)(=O)NCC4CCCO4)cc3)no2)CC1 (stereo unspecified) -19.1%
C[C@@H]1CN([C@H](C)CO)C(=O)c2c(c3ccccc3n2C)-c2ccccc2CO[C@@H]1CN(C)S(=O)(=O)c1cccc(F)c1 247% [at 18 µM]
C[C@@H]1CN([C@@H](C)CO)C(=O)c2cccc(NC(=O)c3ccc(-c4nccs4)cc3)c2O[C@H]1CN(C)CC1CC1 -19.5%
CCn1ncc(C2=NOC(C(=O)Nc3ccc(C)cc3)C2)c1C (stereo unspecified) -4.06%
C[C@H]1CN([C@@H](C)CO)C(=O)Cc2cc(N(C)C)ccc2O[C@H]1CN(C)CC1CC1 -11.9%
Cc1ccc2c(c1)C(=C(C#N)C#N)CCN2 -11.9%
O=C(Nc1ccc(N2CCN(C(=O)c3ccccc3)CC2)c(Cl)c1)c1cccnc1 -1.86% [at 16 µM]
CCCNC(=O)C[C@@H]1C[C@@H]2c3cc(NC(=O)Cc4ccncc4)ccc3O[C@@H]2[C@@H](CO)O1 13.7% [at 30 µM]
C[C@H](CO)N1C[C@H](C)[C@@H](CN(C)C(=O)NC2CCCCC2)Oc2c(cccc2N(C)C)C1=O -0.366%
CCCNC(=O)C[C@@H]1C[C@H]2c3cc(NC(=O)c4cccnc4)ccc3O[C@H]2[C@H](CO)O1 51.2%
COc1ccc(CN(C)C[C@@H]2Oc3ccc(NC(=O)Nc4ccc(OC)cc4)cc3C(=O)N([C@H](C)CO)C[C@@H]2C)cc1 -26%
C[C@@H]1CN([C@@H](C)CO)C(=O)c2cc(NC(=O)c3ccccc3)ccc2O[C@@H](C)CCCCO[C@H]1CN(C)Cc1ccc(C(=O)O)cc1 -13.2%
C[C@@H]1CCCCO[C@H](CN(C)C)[C@H](C)CN([C@@H](C)CO)C(=O)c2cc(NS(=O)(=O)c3cn(C)cn3)ccc2O1 31.6%
CNC[C@H]1Oc2c(NC(=O)Nc3ccc(C(F)(F)F)cc3)cccc2C(=O)N([C@@H](C)CO)C[C@H]1C 63.2%
O=C(N[C@@H]1CC[C@H](CCNS(=O)(=O)c2ccc(F)cc2)O[C@@H]1CO)C1CC1 1.98%
O=C(COC(=O)c1cc(S(=O)(=O)N2CCOCC2)ccc1O)NCc1ccc2c(c1)OCO2 -22%
CC(C)CNS(=O)(=O)c1ccc(CCC(=O)N2CCN(Cc3ccc4c(c3)OCO4)CC2)cc1 -33.2%
C[C@H]1NC(=O)[C@@]2(C)[C@H](c3ccccc3)[C@H]3COc4ccccc4[C@@H]3N2C1=O -5.75%
COCC(=O)N1C[C@@H](C)[C@H](OC)CN(C)C(=O)c2ccc(NC(=O)c3ccc(OC)cc3)cc2OC[C@@H]1C 0.438%
Nc1c(S(=O)(=O)c2ccccc2)cnc2c(-c3ccc(F)cc3)cnn12 167%
Cc1cc(Cl)ccc1OCC(=O)NNC(=O)C1CSC2(C)CCC(=O)N12 (stereo unspecified) -4.03%
O=C(Nc1cccc(F)c1)c1cc(S(=O)(=O)N2CCC(C(=O)O)CC2)ccc1F 9.32%
CCc1cc2c(NCc3ccco3)ncnc2s1 -10.4%
Nc1ncn([C@H]2C[C@H](O)[C@@H](CO)O2)c(=O)n1 12.8%
Nc1nc2c(ncn2[C@@H]2O[C@H](C(=O)NCC(c3ccccc3)c3ccccc3)[C@@H](O)[C@H]2O)c(=O)[nH]1 -7.59%
N#C[C@H]1[C@@H](c2ccccc2/C=C/c2ccccc2)[C@@H](CO)N1S(=O)(=O)c1cccc(F)c1 -24%
O=C(Nc1ccc(CN2CCS(=O)(=O)CC2)cc1)c1ccc(C(F)(F)F)cc1 -17.9%
Cc1ccc(-n2nnnc2-c2cnn(-c3ccc(F)cc3)c2C(F)(F)F)cc1 -20.2%
Cn1c(SCc2nc(-c3ccc(Cl)cc3)no2)nnc1-c1cccs1 -26.3%
Cc1cccc(C)c1NC(=O)CCCSc1nnc(-c2ccc(Cl)cc2)n1-c1ccccc1 -36.5%
COc1ccc(-c2c(C)nn3c(C(F)(F)F)cc(C)nc23)cc1 -9.71%
O=C(CN1CCN(Cc2ccc(Cl)cc2)C1=O)NCCCN1CCN(c2ccc(F)cc2)CC1 -19.3%
C[C@H]1CN([C@@H](C)CO)C(=O)c2cccc(NC(=O)C3CCCCC3)c2O[C@H]1CN(C)S(C)(=O)=O 12.7%
COCC(=O)N(C)C[C@H]1Oc2ncc(Br)cc2C(=O)N([C@H](C)CO)C[C@H]1C 2.66%
COc1ccccc1C#Cc1ccc([C@H]2[C@H](C#N)N(C(=O)C3CCCC3)[C@H]2CO)cc1 -0.57%
CCCNC(=O)N1[C@H](C#N)[C@H](c2ccc(-c3ccc(C(=O)N(C)C)cc3)cc2)[C@@H]1CO -34.4%
CCCNC(=O)N1[C@H](C#N)[C@H](c2ccc(-c3cccc(OC)c3)cc2)[C@@H]1CO -9.82%
N#C[C@@H]1[C@H](c2ccc(-c3cccc(F)c3)cc2)[C@H](CO)N1C(=O)c1cccnc1 -19.2%
O=S(=O)(NCC[C@H]1CC[C@H](NS(=O)(=O)c2ccccc2Cl)[C@H](CO)O1)c1ccc(Cl)cc1 12.1% [at 30 µM]
O=S(=O)(NCC[C@@H]1CC[C@@H](NS(=O)(=O)c2ccccc2Cl)[C@H](CO)O1)c1ccc(Cl)cc1 15.1%
COc1ccc(OCC(=O)Nc2cc(-c3nn(C)c(=O)c4ccccc34)ccc2OC)cc1 -17.9%
COc1ccc(-c2nn(C)c(=O)c3ccccc23)cc1NC(=O)COc1ccccc1 12.3%
COc1ccc(NS(=O)(=O)c2ccc3c(c2)OCCO3)cc1OC -3.46%
COc1ccc(N2CCn3c2nc2c3c(=O)n(CCCc3ccccc3)c(=O)n2C)c(OC)c1 15% [at 16 µM]
CCOC(=O)C(C)Oc1cccc2c(=O)n(CC(=O)NCCc3ccc(OC)c(OC)c3)ccc12 (stereo unspecified) 17.4%
O=C(Cc1ccncc1)N[C@H]1CC[C@@H](CCn2cc(-c3ccccc3F)nn2)O[C@@H]1CO 12.9%
O=C(CCN1CCCCC1)N[C@H]1CC[C@H](CCn2cc(-c3ccccc3)nn2)O[C@@H]1CO 8.36%
COc1ccc(-c2cn(CC[C@H]3CC[C@H](NS(=O)(=O)c4ccccc4C)[C@H](CO)O3)nn2)cc1 -1.92%
O=C(CCN1CCCCC1)N[C@@H]1CC[C@@H](CCn2cc(-c3ccccc3)nn2)O[C@@H]1CO 8.65%
Cc1ccc(C2CC(=O)c3cnc(N4CCc5ccccc5C4)nc3C2)cc1 (stereo unspecified) -20.6%
COc1ccccc1N/C(N)=N/c1nc(CSc2ccc(C)cc2)cc(=O)[nH]1 -12.1%
COc1ccc(NC(=O)C2(C)CCN2Cc2ccccc2OC(F)F)cc1OC (stereo unspecified) -7.99%
CCCc1cc(C(=O)NCc2ccc(OC)cc2)no1 10.3%
CCCCCCCCCCn1c2c(c(=N)c3c1CCC3)CCC2 94.2% [at 16 µM]
C[C@@H]1CN([C@@H](C)CO)C(=O)c2cc(NC(=O)c3ccncc3)ccc2O[C@H]1CN(C)Cc1ccncc1 -2.02%
C[C@@H]1CN([C@@H](C)CO)C(=O)c2cc(NC(=O)c3ccncc3)ccc2O[C@@H]1CN(C)Cc1ccncc1 -15.1%
C[C@H](CO)N1C[C@H](C)[C@@H](CN(C)CC2CC2)Oc2ccc(NS(C)(=O)=O)cc2CC1=O 14.9%
C[C@H](CO)N1C[C@H](C)[C@H](CN(C)Cc2ccccc2)Oc2c(NC(=O)Nc3ccc4c(c3)OCO4)cccc2C1=O 87%
COc1ccc(NC(=O)CN2CCC(C(N)=O)(N3CCCCC3)CC2)cc1 -13.8%
CCc1ccc(C(=O)CN2C(=O)NC(C)(c3ccc(C)cc3)C2=O)cc1 (stereo unspecified) -3.01%
C=CC[n+]1c(-c2ccc(OC)c(OC)c2)csc1NNC(=O)Nc1ccccc1 22.5%
CC(=O)c1ccc([C@H]2C[C@@]34CN(C(=O)OC(C)(C)C)S(=O)(=O)[C@H]3C[C@H]2O4)cc1 -21.5%
CO[C@@H]1CN(C)C(=O)c2cc(NS(=O)(=O)c3ccc(C)cc3)ccc2OC[C@H](C)N(C(=O)NC(C)C)C[C@@H]1C 58.5%
O=C(C[C@@H]1C[C@H]2c3cc(NC(=O)C4CCC4)ccc3O[C@H]2[C@H](CO)O1)NCC(F)(F)F 23.8%
